Rows were chosen to be rich in hits. Some 2.4% of all compounds tested hit in one or more screens of this group.
miR-122 sensor – miR-122 inhibition in Huh7 cells | Huh7 miR-122 Renilla luciferase sensor, 48 h; neutral wells = 0, positive control = 100 | actives 0.3% (n = 340,000) | activation (reporter increase), % at 12.5 µM;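 active = mean replicate activation score at least 90 and every replicate individually at or above 90; inconclusive = only one of the two criteria met; inactive = neither criterion met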;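 also: higher luciferase means less miR-122 activity so hits act as miR-122 inhibitors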
Wnt bcat act – Wnt/beta-catenin pathway activation; Wnt/beta-catenin reporter cell assay, activator, plate reader; activation, % at 9.35 µM; actives 1.2% (n = 300,000); in the data active = activation above about 30%, passing the limit was not always enough; inconclusive = no clear call, values can overlap the other calls;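 also: 0% = neutral control wells and 100% = positive control wells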
NSD2 inh – NSD2 (human) methyltransferase inhibition; NSD2 peptide methylation, AlphaScreen, 120 min; inhibition, % at 12.5 µM; actives 0.54% (n = 310,000); AID 743445
Dyrk1A ADPGlo – Dyrk1A (rat) kinase inhibition; Q63470; ADP-Glo luminescence, NFATc1 peptide; inhibition, % at 12.5 µM; actives 0.43% (n = 310,000); AID 504441;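 also: plate controls were vehicle with enzyme for no effect and no enzyme for full effect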
GSIS activator – GLuc luminescence reporter in INS-1E cells, primary screen for activators of glucose-dependent secretion of insulin; INS-1E GLuc reporter insulin secretion, 2-3 h; AID 743287; activation, % at 16.6 µM; actives 0.61% (n = 370,000);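 active = lowest replicate activation of at least 40%, so every replicate reaches that level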;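 also: 0% = median of neutral control wells and 100% = median of IBMX positive control wells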
MITF act – MITF TRPM1 promoter activation in melanoma cells; SK-MEL-5 TRPM1-promoter luciferase, 24 h; % of positive control, neutral wells = 0; activation, % at 12.5 µM; actives 0.75% (n = 300,000);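 active = mean activation of at least 80% with every replicate also reaching 80%; inconclusive = mean reaches 80% but some replicate falls short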;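 also: 0% = neutral control wells and 100% = parthenolide positive control wells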
* = called active by the depositor; ? = inconclusive; · = no result shown; ! = not confirmed by another sample; [ ] = dose if it differs, or a comment. Rule as the data show it, unless noted: active = inhibition above about 50%; inactive = the rest.

SMILES	miR-122 sensor	Wnt bcat act	NSD2 inh	Dyrk1A ADPGlo	GSIS activator	MITF act
CCOc1cc(C)c(S(=O)(=O)Nc2ccc(Cl)cn2)cc1C	124*	-6	0	-3	·	·
O=C(Nc1ccc(F)cc1)Nc1ccc2c(c1)[C@H]1C[C@@H](CC(=O)N3CCOCC3)O[C@@H](CO)[C@H]1O2	3[16.7 µM]	·	·	·	4	·
O=C(NCCOc1ccccc1F)c1ccc2c(=O)n3c(nc2c1)CCC3	-4	46*	·	·	45	44
O=C(C[C@@H]1CC[C@@H]2[C@H](COC[C@@H](O)CN2CC2CCCCC2)O1)NCC1CC1	-2[16.7 µM]	·	·	·	8	·
Cc1ccc(SCc2cn3cc(Cl)ccc3n2)cc1	·	35*	-1	7	-14	·
CC[N+](CC)(CC)CC(=O)Nc1ccc(SC(F)F)cc1	1	-1	·	1	11	-7
COc1cccc(CNC(=O)CCC2CCCN(C(=O)c3cc4ccccc4o3)C2)c1 (stereo not drawn)	-1	25	-3	0	-7	84*
C[C@H]1CN([C@@H](C)CO)C(=O)Cc2cc(NS(=O)(=O)c3cn(C)cn3)ccc2O[C@H]1CN(C)S(=O)(=O)c1ccc(F)cc1	6[16.7 µM]	·	·	·	14	·
C[C@@H]1CN([C@@H](C)CO)C(=O)c2c(c3ccccc3n2C)-c2ccccc2CO[C@@H]1CN(C)Cc1ccc(Oc2ccccc2)cc1	·	·	·	·	10	·
O=C(Nc1ccc(F)cc1)N1CCCCN2[C@@H](CO)[C@@H](c3ccc(C#Cc4ccccn4)cc3)[C@@H]2C1	-9[16.7 µM]	·	·	·	-13	·
COc1cc(CO)ccc1OCc1ccc(Cl)nc1	0	36*	-2	-7	-2	·
CCOc1ccc(NC(=O)c2cc3ccccc3cc2OC)cc1	3	12	-1	-1	1	30
COCCNC(=S)NC(=O)c1ccc(C(C)(C)C)cc1	2	19	-2	-3	-21	87*
C[C@@H]1CN(C)C(=O)Cc2ccccc2O[C@@H]1CN(C)C(=O)OC(C)(C)C	·	·	·	·	16	·
Cc1ccc(CNC(=O)CSc2nc3ccsc3c(=O)n2Cc2ccccn2)cc1	-6	34*	-3	·	-2	14
NC(=O)C1CC(=O)N(c2ccc(OCC(=O)Nc3ccccc3F)cc2)C1 (stereo not drawn)	-1	34*	-2	·	8	68
COc1ccccc1CN1C[C@@H](C)[C@H](OC)CN(C)C(=O)c2ccc(NC(=O)Nc3ccccc3OC)cc2OC[C@H]1C	-18[16.7 µM]	·	·	·	-43	·
Cc1cccc(-c2ccc(C3[C@@H]4CN(C(=O)C5CCCCC5)C[C@H]3N4)cc2)c1 (stereo partly drawn)	·	·	·	·	213*!	·
C=CCOc1ccc(-c2nc3c(c(=O)[nH]c(=O)n3CCCC)n2C)cc1Br	·	-1	4	1	51*	22
CC(=O)Nc1ccc(-c2csc(Nc3ncccn3)n2)cc1	-10	33*	-4	-5	3	58
CC1=CC(=O)C(C(C)C)=C/C1=N/OS(=O)(=O)c1ccccc1	-30	5	5	3	·	·
Cc1nnc(NC(=O)c2ccc(Br)cc2)s1	4	9	·	4	·	94*
CC(C)NC(=O)Nc1ccc2c(c1)CC(=O)N([C@H](C)CO)C[C@@H](C)[C@@H](CN(C)Cc1ccc(Oc3ccccc3)cc1)O2	97*[16.7 µM]	·	·	·	-20	·
Cc1ccnc(NC(=O)c2ccc(S(=O)(=O)N3CCC(C)CC3)cc2)c1	·	36*	1	36	-28	97*
C[C@H](CO)N1C[C@H](C)[C@H](CN(C)S(=O)(=O)c2cn(C)cn2)Oc2ccc(NS(=O)(=O)c3cccs3)cc2CC1=O	0[16.7 µM]	·	·	·	7	·
SMILES	miR-122 sensor	Wnt bcat act	NSD2 inh	Dyrk1A ADPGlo	GSIS activator	MITF act
COc1ccc(C(=O)c2oc3ccc(OC)cc3c2N)cc1	4	47*	·	-4	·	102*
C[C@@H](NC(=O)C[C@@H]1C[C@H]2c3cc(NC(=O)c4cccnc4)ccc3O[C@H]2[C@@H](CO)O1)c1ccccc1	0[16.7 µM]	·	·	·	4	·
COc1ccc(Cc2nc3ccc(C(=O)N4CCC(C(N)=O)CC4)cc3o2)cc1	-8	-5	-1	·	·	·
COc1ccc2cc(C(N)=O)c(=Nc3ccc(C)cc3)oc2c1	·	14	-3	31	22	33
O=C(c1cccc(Br)c1)c1coc2ccc(O)cc12	-17	-4	2	-2	-6	90*
O=C(O)c1ccc(/C=N/N2CCN(Cc3ccc(Cl)cc3)CC2)cc1	-1	6	-1	-4	-9	8
COc1ccc(S(=O)(=O)N2CC[C@@H]3[C@@H](CO)Nc4ccc(C#Cc5ccccc5OC)cc4[C@@H]32)cc1	·	·	·	·	8	·
O=C(c1cccnc1)N1CC2(C1)[C@@H](c1ccccc1)[C@@H](CO)N2CC1CC1	·	·	·	·	7	·
CN(C(=O)c1ccc2c(c1)SC1=NS(=O)(=O)CCN12)C(c1ccccc1)c1ccccc1	·	-5	-2	-1	93*	7
CCCC(=O)Nc1ccc2c(c1)C(=O)N(C)C[C@@H](OC)[C@H](C)CN(CC1CCOCC1)[C@H](C)CO2	-1[16.7 µM]	·	·	·	14	·
O=C(NCC1(O)CCCCC1)C1CCC(=O)N(Cc2ccccc2F)C1 (stereo not drawn)	-1	1	1	7	54*	4
C[C@@H]1CN([C@H](C)CO)C(=O)c2cc(NC(=O)Cn3cnnn3)ccc2O[C@@H]1CN(C)Cc1ccncc1	-2[16.7 µM]	·	·	·	23	·
O=[N+]([O-])c1ccc(NN=Cc2ccccc2)nc1	·	50*	-2	-1	4	148*
COc1ccc(C=C2SC(=O)NC2=O)cc1OC	-6	-2	-3	·	-30	16
CCCC#Cc1cnc2c(c1)C(=O)N([C@@H](C)CO)C[C@@H](C)[C@H](CN(C)Cc1ccncc1)O2	14[16.7 µM]	·	·	·	15	·
CC(C)NC(=O)Nc1cccc2c1O[C@H](CN(C)C)[C@H](C)CN(C)C2=O	·	·	·	·	-8	·
CC(=O)N1[C@H](CO)[C@@H](c2ccccc2)C12CN(C(=O)c1ccccc1)C2	·	·	·	·	0	·
Clc1nc2ccccc2cc1/C=N/Nc1nc2ccccc2[nH]1	·	63*	-2	10	-21	9
CCCC(=O)Nc1nc2ccc(C(=O)OCC)cc2s1	-13	20	·	10	·	92*
O=C(CSc1nnc(-c2cccnc2)o1)Nc1ccccc1F	·	40*	-1	-2	19	52
O=C(c1ccccc1F)N1CC[C@H]2[C@H](CO)Nc3ccc(-c4ccc(F)cc4)cc3[C@H]21	15[16.7 µM]	·	·	·	12	·
Cc1cc(C)cc(NS(=O)(=O)c2ccc(NC(=S)NC(=O)c3ccc(Br)o3)cc2)c1	98*	·	1	8	·	-5
COc1ccc(C(=O)Nc2cccc(-c3ccc(N4CCOCC4)nn3)c2)cc1OC	-10	26	-2	-8	3	96*
Cc1nn(C)c(C)c1S(=O)(=O)NCc1cccs1	109*	·	-4	4	·	·
COC(=O)Cn1c(C)nc2c(sc3nc(C)cc(C)c32)c1=O	-1	·	0	·	·	91*
CCn1cnc2sc(-c3ccccc3)cc2c1=O	-8	19	0	9	24	45
O=C(Nc1ccc(Cl)cc1)NC1CCCCC1	16	66*	-5	3	·	?
O=C(Nc1cccnc1)c1cc(-c2ccc(Cl)c(Cl)c2)on1	0	14	-6	-6	25	16
